# Records with an inconclusive call do not appear. Entries that show only a call come without a potency. Calls of active or inactive are those of the source. Unless noted, the call rests on the fitted dose curve; in most records, active means well fitted curve in the direction sought with a large enough effect; inconclusive means small, poorly fitted or top-dose-only effect, or another doubt; inactive means no such curve, though single readings can be large; an effect the other way counts as inactive or inconclusive.
# Key:
# [1] = molecular target: Cytochrome P450 2D6 (Homo sapiens) (UniProt P10635); assay: Cytochrome P450 family 2 subfamily D member 6 (CYP2D6) small molecule antagonists: luciferase biochemical (cell-free) qHTS assay (AID 1645840; active means well fitted curve in the direction sought with a large enough effect in the repeat runs; an effect the other way counts as inactive or inconclusive; further: nearly all actives have a fitted effect of over 55% in size; further: potency means the concentration at half of the fitted maximal effect)
# Outline: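 P450-Glo CYP2D6 system: proluciferin substrate converted by enzyme to luciferin, read by luminescence proportional to activity. Enzyme-substrate mix with compound 10 min at room temperature, then NADPH regeneration 1 h before detection reagent.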
# [2] = molecular target: Cytochrome P450 2C9 (Homo sapiens) (UniProt P11712); assay: Cytochrome P450 family 2 subfamily C member 9 (CYP2C9) small molecule antagonists: luciferase biochemical (cell-free) qHTS assay (AID 1645842; active means well fitted curve in the direction sought with a large enough effect in the repeat runs; an effect the other way counts as inactive or inconclusive; further: nearly all actives have a fitted effect of over 55% in size; further: potency means the concentration at half of the fitted maximal effect)
# Outline: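 P450-Glo CYP2C9 system: proluciferin substrate with enzyme in mix containing 0.4% BSA, 10 min at room temperature, then NADPH regeneration solution added and incubated 1 h at 37C. Detection reagent stopped reaction; luminescence read after 20 min as RLU.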
# [3] = Cytotoxicity counterscreen for inhibitors of SARS-CoV-2 cell entry (AID 1645845; calls by dose curve; further: nearly all actives have a fitted effect of over 50% in size)
# Outline: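 Counterscreen run in the same HEK293-ACE2 line as the pseudotyped-particle entry assay, without particles. Viability after 48 h at 37 C was read as ATP luminescence, scaled between cell-containing and cell-free wells.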
# [4] = Primary qHTS to identify inhibitors of SARS-CoV-2 cell entry (AID 1645846; calls by dose curve; further: nearly all actives have a fitted effect of over 45% in size); details: activity change, negative = inhibition: at 57.1 µM (top of the series) unless noted
# Outline: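 Data are normalized to wells receiving SARS-CoV-2-S pseudoparticles and those given bald particles. Entry signal was luciferase luminescence in stable hACE2 Expi293F cells, 48 hr post-infection, after 1 hr compound pretreatment.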
# Papain (Carica papaya) = Papain (Carica papaya) (UniProt P00784); assay: Primary qHTS assay for inhibitors of the protease papain (AID 1645873);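 further: papain turnover of Z-FR-AMC read as the AMC fluorescence gain over 10 min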
# [5] = Primary qHTS for inhibitors of nuclear receptor binding SET domain protein 2 (NSD2) in an isogenic RCH-ACV NSD2 p.E1099K mutant (9B) (AID 1645876); further: nearly all actives have a fitted effect of over 70% in size
# [6] = Primary qHTS for inhibitors of nuclear receptor binding SET domain protein 2 (NSD2) in an RCH-ACV wild type WT cells (2C) (AID 1645877); further: nearly all actives have a fitted effect of over 70% in size
# [7] = NCATS anti-infectives library activity on HEK293 viability as a counter-qHTS vs the C. elegans viability qHTS (AID 1745854);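 further: HEK293 cells exposed to compounds for 24 hr before the viability read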
# Outline: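 Counter-screen for cytotoxicity: HEK293, 24 hr, 37C, compounds up to 41.7 uM final (a dilution series, 1:5). Readout CellTiter-Glo luminescence, 10 min RT. Digitonin control, […] uM final.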
# [8] = molecular target: Metallo-beta-lactamase type 2 (Klebsiella pneumoniae) (UniProt C7C422); assay: qHTS to identify inhibitors of the New Delhi Metallo-beta-lactamase (NDM): assay validation screen against the NCATS LOPAC Collection (AID 1794843);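 further: nitrocefin turnover by NDM-1 measured as 485 nm absorbance at plateau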
# Outline: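 NDM-1 at 2 nM final in 50 mM HEPES pH 7.0, 1 uM ZnSO4, 0.01% Tween20, preincubated with LOPAC compounds pinned in DMSO; 50 uM nitrocefin (stock) added. Hydrolysis read as absorbance at 485 nm in the plateau phase.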
# [9] = molecular target: Glutathione peroxidase 1 (Homo sapiens) (UniProt P07203); assay: Primary qHTS Assay for Inhibitors of Recombinant Selenoprotein Glutathione Peroxidase 1 (GPX1) (AID 1845191); further: nearly all actives have a fitted effect of over 65% in size
# Outline: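 GR-coupled readout: NADPH consumption tracked by fluorescence, ex 340/em 450 nm, at t=0 and after 15 min at RT. Final mix 10 nM GPX1, 1 mM GSH, 0.5 mM CHP, 0.5 mM NADPH, 100 nM GR, 0.01% BSA, following 30 min enzyme–compound preincubation.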
# [10] = molecular target: Cytochrome P450 3A4 (Homo sapiens) (UniProt P08684); assay: Cytochrome P450 family 3 subfamily A member 4 (CYP3A4) small molecule antagonists: luciferase qHTS assay (AID 1645841; active means well fitted curve in the direction sought with a large enough effect in the repeat runs; an effect the other way counts as inactive or inconclusive; further: nearly all actives have a fitted effect of over 45% in size)
# Outline: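 P450-Glo CYP3A4 enzyme with proluciferin substrate preincubated 10 min with compound at room temperature, then NADPH regeneration 1 h. Luciferin detection reagent added for 20 min; luminescence recorded. Ketoconazole positive control.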
# Chain of Cytochrome P450 2D6 (Homo sapiens) (P10635 whole entry, looked up): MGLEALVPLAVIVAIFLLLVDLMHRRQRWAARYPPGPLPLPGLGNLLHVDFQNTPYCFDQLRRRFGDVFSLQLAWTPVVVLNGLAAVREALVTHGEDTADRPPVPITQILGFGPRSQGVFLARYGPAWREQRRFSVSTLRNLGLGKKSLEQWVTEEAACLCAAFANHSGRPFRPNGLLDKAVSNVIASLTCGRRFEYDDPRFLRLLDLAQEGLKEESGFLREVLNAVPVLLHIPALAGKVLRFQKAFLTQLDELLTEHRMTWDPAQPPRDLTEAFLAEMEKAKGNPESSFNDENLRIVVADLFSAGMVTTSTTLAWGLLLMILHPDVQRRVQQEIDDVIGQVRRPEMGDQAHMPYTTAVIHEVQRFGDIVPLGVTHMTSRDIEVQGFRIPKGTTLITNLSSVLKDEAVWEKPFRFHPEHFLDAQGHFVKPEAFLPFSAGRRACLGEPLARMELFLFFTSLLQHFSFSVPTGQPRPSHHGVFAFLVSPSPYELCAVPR
# Chain of Metallo-beta-lactamase type 2 (Klebsiella pneumoniae) (C7C422 whole entry, looked up): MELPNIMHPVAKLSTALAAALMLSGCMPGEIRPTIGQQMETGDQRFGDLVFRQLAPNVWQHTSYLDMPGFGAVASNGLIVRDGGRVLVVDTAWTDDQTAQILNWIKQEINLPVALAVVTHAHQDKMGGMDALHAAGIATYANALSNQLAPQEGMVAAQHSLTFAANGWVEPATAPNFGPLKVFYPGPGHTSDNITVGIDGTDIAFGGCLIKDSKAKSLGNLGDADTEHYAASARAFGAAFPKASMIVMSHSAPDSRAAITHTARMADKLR
# Chain of Papain (Carica papaya) (P00784 whole entry, looked up, the tested form may be a part): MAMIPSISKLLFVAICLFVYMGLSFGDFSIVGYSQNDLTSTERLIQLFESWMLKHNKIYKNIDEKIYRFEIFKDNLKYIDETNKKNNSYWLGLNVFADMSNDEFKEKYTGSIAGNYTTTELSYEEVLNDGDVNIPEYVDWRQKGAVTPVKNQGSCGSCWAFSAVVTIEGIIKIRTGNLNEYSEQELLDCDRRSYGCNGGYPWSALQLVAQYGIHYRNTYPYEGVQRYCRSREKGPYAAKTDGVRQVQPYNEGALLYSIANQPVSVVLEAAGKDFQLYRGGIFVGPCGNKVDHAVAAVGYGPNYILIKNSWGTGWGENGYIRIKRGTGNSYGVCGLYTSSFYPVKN
# Chain of Cytochrome P450 2C9 (Homo sapiens) (P11712 whole entry, looked up): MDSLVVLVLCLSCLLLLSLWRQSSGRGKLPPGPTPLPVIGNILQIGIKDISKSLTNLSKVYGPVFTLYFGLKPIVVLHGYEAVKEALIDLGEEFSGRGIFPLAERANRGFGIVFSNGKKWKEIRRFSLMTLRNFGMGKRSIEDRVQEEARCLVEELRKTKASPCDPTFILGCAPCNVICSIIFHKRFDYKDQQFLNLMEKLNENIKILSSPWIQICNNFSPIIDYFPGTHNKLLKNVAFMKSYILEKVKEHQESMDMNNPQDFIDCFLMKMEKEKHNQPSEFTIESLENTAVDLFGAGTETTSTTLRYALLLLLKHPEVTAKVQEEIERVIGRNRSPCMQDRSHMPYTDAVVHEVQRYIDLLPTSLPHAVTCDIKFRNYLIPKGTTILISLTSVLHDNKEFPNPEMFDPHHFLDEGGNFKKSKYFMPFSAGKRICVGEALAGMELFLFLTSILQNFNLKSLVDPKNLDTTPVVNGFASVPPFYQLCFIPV
# Chain of Glutathione peroxidase 1 (Homo sapiens) (P07203 whole entry, looked up): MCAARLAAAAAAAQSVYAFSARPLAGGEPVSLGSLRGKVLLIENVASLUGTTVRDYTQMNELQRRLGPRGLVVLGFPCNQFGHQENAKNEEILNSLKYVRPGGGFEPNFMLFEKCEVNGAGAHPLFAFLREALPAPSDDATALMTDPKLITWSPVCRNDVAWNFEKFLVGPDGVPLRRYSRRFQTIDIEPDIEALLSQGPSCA
# Chain of Cytochrome P450 3A4 (Homo sapiens) (P08684 whole entry, looked up): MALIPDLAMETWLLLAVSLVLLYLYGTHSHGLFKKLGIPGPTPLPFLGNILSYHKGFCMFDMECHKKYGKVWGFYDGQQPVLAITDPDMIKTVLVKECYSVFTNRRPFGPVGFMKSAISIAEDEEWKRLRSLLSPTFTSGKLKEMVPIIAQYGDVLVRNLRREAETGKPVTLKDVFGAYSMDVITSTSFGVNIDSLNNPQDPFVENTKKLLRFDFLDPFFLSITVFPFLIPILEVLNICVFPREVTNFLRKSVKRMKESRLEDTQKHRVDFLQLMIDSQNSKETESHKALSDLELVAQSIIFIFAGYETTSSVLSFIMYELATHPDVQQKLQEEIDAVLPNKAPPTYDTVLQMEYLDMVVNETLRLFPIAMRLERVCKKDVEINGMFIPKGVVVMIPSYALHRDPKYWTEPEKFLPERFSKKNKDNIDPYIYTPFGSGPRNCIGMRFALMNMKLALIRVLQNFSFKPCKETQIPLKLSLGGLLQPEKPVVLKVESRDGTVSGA
SMILES,Potency [1],Potency [2],Potency [3],Potency [4],outcome (Papain (Carica papaya)),Potency [5],Potency [6],outcome [7],outcome [8],Potency [9],"activity change, negative = inhibition [4] [%]",Potency [10]
CC(C)(C)NCC(O)c1ccccc1Cl (stereo unspecified),12.3 µM (active),inactive,inactive,inactive,inactive,inactive,inactive,inactive,inactive,inactive,–,–
COP(=S)(OC)SCN1C(=O)c2ccccc2C1=O,15.5 µM (active),0.776 µM (active),inactive,inactive,–,–,–,–,–,–,–,–
Oc1ccc(Cl)cc1,inactive,inactive,inactive,–,–,inactive,inactive,–,–,inactive,-1.58,–
C[C@H]1[C@@H]2Cc3ccc(O)cc3[C@@]1(C)CCN2C,107 µM (active),inactive,–,–,–,inactive,inactive,–,–,–,–,–
CC(C)N(CCC(C(N)=O)(c1ccccc1)c1ccccn1)C(C)C (stereo unspecified),inactive,inactive,inactive,–,inactive,inactive,inactive,–,inactive,inactive,–,–
O=C(CCCN1CCC2(CC1)C(=O)NCN2c1ccccc1)c1ccc(F)cc1,0.309 µM (active),inactive,–,–,inactive,–,–,–,inactive,inactive,–,–
CC(=O)C1CCOC1=O (stereo unspecified),inactive,inactive,–,–,–,inactive,inactive,–,–,–,–,–
COP(=S)(OC)Oc1ccc(S(=O)(=O)N(C)C)cc1,inactive,0.617 µM (active),inactive,inactive,–,inactive,–,–,–,inactive,–,–
COc1c2c(cc3c1OCO3)CCN(C)C2,2.45 µM (active),inactive,inactive,–,–,inactive,inactive,–,–,inactive,-9.9,–
CC(C)(N)Cc1ccccc1Cl,13.8 µM (active),inactive,–,–,–,inactive,inactive,–,–,–,–,–
Nc1ccc([As](=O)(O)O)cc1,inactive,inactive,–,–,–,inactive,inactive,–,–,inactive,-1.46,inactive
